A short description of experiment [1]: Primary qHTS for small molecule stabilizers of the endoplasmic reticulum resident proteome: Secreted ER Calcium Modulated Protein (SERCaMP) assay (AID 1508630). Further: on the % scale 0 is the no-effect control and ±100 the full control effect. The method in brief: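 GLuc-SERCaMP-expressing SH-SY5Y cells, pretreated 16 h with compound, are challenged with thapsigargin to empty ER calcium stores; after 4 h, coelenterazine is added directly to the medium and luminescence is imaged.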

Experiment [2] deals with Cytochrome P450 2D6 (Homo sapiens) (UniProt P10635). Description: Cytochrome P450 family 2 subfamily D member 6 (CYP2D6) small molecule antagonists: luciferase biochemical (cell-free) qHTS assay (AID 1645840; active means well fitted curve in the direction sought with a large enough effect in the repeat runs; an effect the other way counts as inactive or inconclusive; further: nearly all actives have a fitted effect of over 55% in size; further: potency means the concentration at half of the fitted maximal effect; on activity change, negative = inhibition: series mostly up to about 57 µM; on the % scale 0 is the no-effect control and ±100 the full control effect). The method in brief: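 P450-Glo luminescent screen: recombinant CYP2D6 enzyme–proluciferin substrate mix preincubated with compound 10 min at room temperature, then NADPH regeneration added for 1 h at room temperature. Detection reagent added for 20 min; luciferin light read as relative luminescence units.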
Sequence of Cytochrome P450 2D6 (Homo sapiens) (P10635 whole entry, looked up): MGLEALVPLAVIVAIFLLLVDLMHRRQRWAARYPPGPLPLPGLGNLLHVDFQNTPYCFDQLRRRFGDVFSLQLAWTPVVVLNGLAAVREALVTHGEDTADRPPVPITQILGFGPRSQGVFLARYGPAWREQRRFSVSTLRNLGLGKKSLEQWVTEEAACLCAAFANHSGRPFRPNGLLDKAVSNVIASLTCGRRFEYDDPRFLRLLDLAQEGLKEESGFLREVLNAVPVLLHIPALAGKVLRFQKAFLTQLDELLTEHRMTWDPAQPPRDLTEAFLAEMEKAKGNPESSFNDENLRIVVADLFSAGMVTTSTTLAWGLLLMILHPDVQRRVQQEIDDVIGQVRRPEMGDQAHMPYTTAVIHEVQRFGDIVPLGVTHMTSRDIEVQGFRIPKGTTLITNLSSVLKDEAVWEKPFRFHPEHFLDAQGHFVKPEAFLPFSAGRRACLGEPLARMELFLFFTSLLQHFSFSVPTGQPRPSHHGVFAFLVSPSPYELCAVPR

Experiment [3] addresses Cytochrome P450 2C9 (Homo sapiens) (UniProt P11712). Description: Cytochrome P450 family 2 subfamily C member 9 (CYP2C9) small molecule antagonists: luciferase biochemical (cell-free) qHTS assay (AID 1645842; active means well fitted curve in the direction sought with a large enough effect in the repeat runs; an effect the other way counts as inactive or inconclusive; further: nearly all actives have a fitted effect of over 55% in size; further: potency means the concentration at half of the fitted maximal effect; on activity change, negative = inhibition: series mostly up to about 57 µM; on the % scale 0 is the no-effect control and ±100 the full control effect). The method, boiled down:
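Luminescence, after 20 min with luciferin detection reagent, reflected CYP2C9 turnover during a 1 h NADPH-driven reaction at 37C. Enzyme-substrate mix contained 0.4% bovine serum albumin and was preincubated with compound 10 min at room temperature.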

Experiment [4] is described as follows: Primary qHTS for inhibitors of nuclear receptor binding SET domain protein 2 (NSD2) in an isogenic RCH-ACV NSD2 p.E1099K mutant (9B) (AID 1645876). Further: nearly all actives have a fitted effect of over 70% in size. Further: potency means the concentration at half of the fitted maximal effect.
A short description of experiment [5]: Primary qHTS for inhibitors of nuclear receptor binding SET domain protein 2 (NSD2) in an RCH-ACV wild type WT cells (2C) (AID 1645877). Further: nearly all actives have a fitted effect of over 70% in size. Further: potency means the concentration at half of the fitted maximal effect. On activity change, negative = cell killing: on the % scale 0 is the no-effect control and ±100 the full control effect.
Experiment [6] deals with Rap guanine nucleotide exchange factor 3 (Homo sapiens) (UniProt O95398). Description: Confirmatory qHTS for agonist of cAMP-regulated guanine nucleotide exchange factor 3 (EPAC1) (AID 1645881).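 Further: EPAC1 catalysed release of BODIPY-GDP from Rap1B seen as fluorescence loss; 100% = effect of cAMP agonist control; nearly all actives have a fitted effect of over 75% in size.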
Sequence of Rap guanine nucleotide exchange factor 3 (Homo sapiens) (O95398 whole entry, looked up): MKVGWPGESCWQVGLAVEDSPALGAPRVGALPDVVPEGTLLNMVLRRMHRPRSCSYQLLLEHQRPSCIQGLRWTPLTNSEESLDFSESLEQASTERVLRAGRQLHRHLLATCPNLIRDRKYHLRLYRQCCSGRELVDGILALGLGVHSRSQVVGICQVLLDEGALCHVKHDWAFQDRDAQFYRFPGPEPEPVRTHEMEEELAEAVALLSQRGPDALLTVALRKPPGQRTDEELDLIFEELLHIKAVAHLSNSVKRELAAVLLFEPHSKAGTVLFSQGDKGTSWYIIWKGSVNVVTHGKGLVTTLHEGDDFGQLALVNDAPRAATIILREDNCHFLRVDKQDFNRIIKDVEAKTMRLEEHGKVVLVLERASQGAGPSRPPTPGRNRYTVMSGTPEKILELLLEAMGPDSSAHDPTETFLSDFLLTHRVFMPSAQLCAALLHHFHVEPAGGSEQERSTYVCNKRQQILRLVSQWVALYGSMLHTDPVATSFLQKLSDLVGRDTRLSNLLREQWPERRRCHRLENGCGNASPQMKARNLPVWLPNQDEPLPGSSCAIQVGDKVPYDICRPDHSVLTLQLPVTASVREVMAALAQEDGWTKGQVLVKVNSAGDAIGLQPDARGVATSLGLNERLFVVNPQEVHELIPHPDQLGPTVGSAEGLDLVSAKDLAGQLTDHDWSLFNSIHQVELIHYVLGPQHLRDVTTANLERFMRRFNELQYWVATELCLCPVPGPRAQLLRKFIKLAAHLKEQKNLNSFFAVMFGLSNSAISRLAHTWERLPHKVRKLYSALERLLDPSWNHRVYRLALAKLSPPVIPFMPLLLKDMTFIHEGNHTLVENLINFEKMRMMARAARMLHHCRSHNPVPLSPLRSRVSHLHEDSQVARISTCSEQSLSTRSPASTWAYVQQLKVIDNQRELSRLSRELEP
The target in experiment [7] is Rap guanine nucleotide exchange factor 4 (Homo sapiens) (UniProt Q8WZA2). Description: Confirmatory qHTS for agonist of cAMP-regulated guanine nucleotide exchange factor 4 (EPAC2) (AID 1645884).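 Further: nucleotide exchange releases bodipy-GDP from Rap1 and this lowers its fluorescence; on the % scale 0 is the no-effect control and ±100 the full control effect; nearly all actives have a fitted effect of over 65% in size.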
Sequence of Rap guanine nucleotide exchange factor 4 (Homo sapiens) (Q8WZA2 whole entry, looked up): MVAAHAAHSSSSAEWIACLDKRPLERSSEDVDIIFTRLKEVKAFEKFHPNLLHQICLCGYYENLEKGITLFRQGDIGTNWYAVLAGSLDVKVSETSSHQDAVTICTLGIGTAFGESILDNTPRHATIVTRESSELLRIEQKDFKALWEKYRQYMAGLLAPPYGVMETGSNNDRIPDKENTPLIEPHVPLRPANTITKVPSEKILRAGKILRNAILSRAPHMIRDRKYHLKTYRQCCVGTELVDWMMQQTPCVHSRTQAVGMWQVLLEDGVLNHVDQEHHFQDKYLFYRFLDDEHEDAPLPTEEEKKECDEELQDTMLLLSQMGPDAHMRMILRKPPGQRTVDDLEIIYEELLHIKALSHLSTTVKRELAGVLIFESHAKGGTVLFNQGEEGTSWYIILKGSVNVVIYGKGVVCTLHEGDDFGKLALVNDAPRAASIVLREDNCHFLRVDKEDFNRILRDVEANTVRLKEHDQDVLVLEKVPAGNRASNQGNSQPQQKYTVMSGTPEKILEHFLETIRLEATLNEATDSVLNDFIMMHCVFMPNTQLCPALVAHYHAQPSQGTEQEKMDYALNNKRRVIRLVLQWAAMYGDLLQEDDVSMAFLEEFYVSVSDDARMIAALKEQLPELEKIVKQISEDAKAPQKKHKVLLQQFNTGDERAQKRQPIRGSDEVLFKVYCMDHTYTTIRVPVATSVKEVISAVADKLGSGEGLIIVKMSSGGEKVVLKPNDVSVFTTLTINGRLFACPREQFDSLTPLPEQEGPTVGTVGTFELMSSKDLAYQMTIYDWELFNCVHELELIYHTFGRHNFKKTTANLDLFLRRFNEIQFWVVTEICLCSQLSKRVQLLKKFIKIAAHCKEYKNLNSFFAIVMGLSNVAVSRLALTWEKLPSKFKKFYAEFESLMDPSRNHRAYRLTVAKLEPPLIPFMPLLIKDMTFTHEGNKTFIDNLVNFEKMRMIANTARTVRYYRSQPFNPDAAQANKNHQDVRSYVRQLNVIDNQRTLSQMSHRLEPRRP
The target is the same in experiment [8]. In words: Confirmatory qHTS for antagonist of cAMP-regulated guanine nucleotide exchange factor 4 (EPAC2) (AID 1645885). Further: potency means the concentration at half of the fitted maximal effect; nearly all actives have a fitted effect of over 25% in size.

The results in this text go back to PubChem BioAssay (NCATS).

Each structure is given as a SMILES string. “And” between values parts separate entries of the source, which are not always exact repeats. Identical values can stand only once. Records with an inconclusive call do not appear. Values without a mark were called inactive. The source made the active and inactive calls. Unless noted, the call rests on the fitted dose curve; in most records, active means well fitted curve in the direction sought with a large enough effect; inconclusive means small, poorly fitted or top-dose-only effect, or another doubt; inactive means no such curve, though single readings can be large; an effect the other way counts as inactive or inconclusive.

Sequence of Cytochrome P450 2C9 (Homo sapiens) (P11712 whole entry, looked up): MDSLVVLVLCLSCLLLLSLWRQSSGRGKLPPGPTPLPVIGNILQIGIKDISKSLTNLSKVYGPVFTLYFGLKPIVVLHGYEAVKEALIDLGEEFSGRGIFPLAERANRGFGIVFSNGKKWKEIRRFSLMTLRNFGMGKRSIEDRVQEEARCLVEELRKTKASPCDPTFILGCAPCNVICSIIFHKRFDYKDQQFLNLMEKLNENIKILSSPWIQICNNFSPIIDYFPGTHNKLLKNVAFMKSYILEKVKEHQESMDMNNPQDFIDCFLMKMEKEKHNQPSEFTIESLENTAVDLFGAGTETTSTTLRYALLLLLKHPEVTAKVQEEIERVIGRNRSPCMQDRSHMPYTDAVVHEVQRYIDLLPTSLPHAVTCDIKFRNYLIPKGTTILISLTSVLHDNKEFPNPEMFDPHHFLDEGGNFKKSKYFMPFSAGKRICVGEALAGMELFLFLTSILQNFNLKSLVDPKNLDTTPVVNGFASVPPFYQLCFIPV

With `Nc1nc(Cl)nc2c1ncn2[C@@H]1O[C@H](CO)[C@@H](O)[C@@H]1F`, the Potency result in experiment [1], in experiment [2] and in experiment [3] was “inactive” in each case. In addition, the Potency in experiment [4] is 10.6 nM (active) and 52.5 nM (active); in experiment [5] it was 8.4 nM (active) and 37.2 nM (active).

In the case of `O=C(N/N=C/c1ccc([N+](=O)[O-])o1)c1ccc(O)cc1`, the Potency entry in experiment [1] is “inactive”. For the same molecule, the Potency in experiment [2] is 3.89 µM (active); in experiment [4], 5.96 µM (active); in experiment [5], 8.41 µM (active).

Consider `CCN[C@@H]1C[C@H](N)[C@@H](OC2OC(CN)=CCC2N)[C@H](O)[C@H]1O[C@H]1OC[C@](C)(O)[C@H](NC)[C@H]1O` (stereo partly specified), for which the results for the activity change, negative = inhibition in experiment [1], in experiment [2] and in experiment [3] were -24.8% [at 0.478 µM], 2.45% [at 0.91 µM] and 10% [at 0.91 µM], respectively. Besides, the outcome in experiment [4] is “inactive [at 0.588 µM]”. Also, the activity change, negative = cell killing in experiment [5] was 2.3% [at 0.588 µM].

On to `COc1ccc(CCN(C)CCCN2CCc3cc(OC)c(OC)cc3CC2=O)cc1OC`, for which the Potency result in experiment [1], in experiment [2], in experiment [3], in experiment [4] and in experiment [5] was “inactive” each time.

Turning to `C[C@@]12C(=O)OC(=O)[C@]1(C)C1CCC2O1`, the Potency entry in experiment [1], in experiment [2] and in experiment [3] was “inactive” each time. Moreover, the Potency in experiment [4] is 2.99 µM (active); in experiment [5], 2.66 µM (active).

`C#C[C@]1(O)CC[C@H]2[C@@H]3CCc4cc(OC)ccc4[C@H]3CC[C@@]21C`: the Potency entry in experiment [1], in experiment [2], in experiment [4] and in experiment [5] was “inactive” throughout. The Potency in experiment [3] was 6.92 µM (active) and 4.25 µM (active).

Turning to `Cc1ccc(-c2ncc(Cl)cc2-c2ccc(S(C)(=O)=O)cc2)cn1`, the Potency entry in experiment [1], in experiment [3], in experiment [4] and in experiment [5] was “inactive” throughout.

Turning to `CC(=O)Nc1ccc(OCC(O)CNC(C)C)cc1` (stereo unspecified), the Potency result in experiment [1], in experiment [2], in experiment [3], in experiment [4] and in experiment [5] was “inactive” throughout.

As to `NC(=S)N/N=C/c1cccnc1`, the Potency entry in experiment [1], in experiment [3] and in experiment [4] was “inactive” in each case.

As for `CCc1oc2ccccc2c1C(=O)c1cc(I)c(O)c(I)c1`, in experiment [1], the Potency result was “inactive”. For the same molecule, the Potency is 347 nM (active) in experiment [3] and 27.8 µM (active) in experiment [8]. Further, the call in experiment [6] and in experiment [7] was inactive.
